Among the test systems are SR leukemia; RPMI-8226 leukemia; OVCAR-8 ovarian; OVCAR-5 ovarian; OVCAR-4 ovarian; SK-OV-3 ovarian; IGROV1 ovarian; OVCAR-3 ovarian; HS 578T breast; NCI/ADR-RES ovarian; T-47D breast; BT-549 breast; MDA-MB-435 melanoma; SW-620 colon; MCF7 breast; HCT-116 colon; HCC-2998 colon; KM12 colon.
Assay in all cases: NCI-60 one-dose screen, 48 h (100 = growth as untreated, 0 = no growth, -100 = all killed)
What all share (conditions): 10 µM unless noted

This is part of a sample that, as a whole, favours compounds with a hit. Of some 83,000 tested, about 20% had one in any assay.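 Cell lines were cultured in 96-well plates, exposed to a single compound concentration, and assessed for percent growth 48 hours later.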 Values without a mark were called inactive. Active and inactive are the calls of the source. How the source made its calls: active means growth percent below 10; inactive means the rest.

With `CC1(C)CC[C@]23CC[C@]4(C)[C@H](CC[C@@H]5[C@@]6(C)CCCN(CO)C(C)(C)[C@@H]6CC[C@]54C)[C@H]2[C@H]1OC3`, the growth in the test with SR leukemia was 1.43% (active); in the test on RPMI-8226 leukemia, 21.8%; in the test with OVCAR-8 ovarian, 101%; in the test on OVCAR-5 ovarian, 95.9%; with OVCAR-4 ovarian it was 85.6%; in the test on SK-OV-3 ovarian, 118%. Also, the growth was 69% in the test on IGROV1 ovarian; 66.6% in the test on OVCAR-3 ovarian; 91.3% with HS 578T breast; 101% in the test on NCI/ADR-RES ovarian; 57.3% in the test on T-47D breast; 85.5% with BT-549 breast. The growth with MDA-MB-435 melanoma is 88.7%; with SW-620 colon, 9.58% (active); in the test with MCF7 breast, 17.1%; with HCT-116 colon, 22.1%; in the test on HCC-2998 colon it was 3.53% (active); with KM12 colon it was 56.4%.
For the compound `O=C(NNc1nc2cc(F)ccc2n2c(CO)ccc12)c1cnccn1`, the growth in the test on SR leukemia is 5.16% (active); in the test with RPMI-8226 leukemia it was 21%; with OVCAR-8 ovarian, 10.9%; with OVCAR-5 ovarian, 36.4%; with OVCAR-4 ovarian it was 20.5%; in the test on SK-OV-3 ovarian it was 9.3% (active). The growth in the test with IGROV1 ovarian is 14.9%; in the test with OVCAR-3 ovarian, 33.4%; in the test on HS 578T breast, 68.3%; in the test with NCI/ADR-RES ovarian, 3.02% (active); in the test with T-47D breast, 11.7%; in the test with BT-549 breast it was 22.6%. The growth with MDA-MB-435 melanoma was 27.3%; in the test on SW-620 colon, 21.3%; in the test on MCF7 breast it was 8.73% (active); with HCT-116 colon, 17.7%; with HCC-2998 colon, 44.5%; with KM12 colon, 22.2%.
For `FC(F)(F)c1cc(Nc2cccc(Oc3ccc(NC4=NCCN4)nc3)c2)ccc1Cl`, the growth was -28.1% (active) in the test with SR leukemia; -37.6% (active) in the test on RPMI-8226 leukemia; 30.8% in the test with OVCAR-8 ovarian; 3.8% (active) in the test with OVCAR-5 ovarian; 28.2% in the test on OVCAR-4 ovarian; 71% with SK-OV-3 ovarian. The growth is -1.17% (active) in the test with IGROV1 ovarian; -40.3% (active) with OVCAR-3 ovarian; 39.7% in the test with HS 578T breast; -10.6% (active) with NCI/ADR-RES ovarian; 23.4% in the test on T-47D breast; 44.7% in the test on BT-549 breast. Moreover, the growth with MDA-MB-435 melanoma was -40% (active); with SW-620 colon it was -75.8% (active); with MCF7 breast it was -42.5% (active); with HCT-116 colon, -48.5% (active); in the test on HCC-2998 colon, -58% (active); in the test with KM12 colon, -60.4% (active).
Consider `NC(N)=Nc1ccc(Oc2cccc(Nc3cccc(C(F)(F)F)c3)c2)cn1`, for which the growth is -46.9% (active) in the test on SR leukemia; -41.5% (active) in the test with RPMI-8226 leukemia; 45.4% in the test on OVCAR-8 ovarian; 50.4% in the test on OVCAR-5 ovarian; 24.7% with OVCAR-4 ovarian; 67.8% in the test on SK-OV-3 ovarian. Besides, the growth in the test with IGROV1 ovarian was 13.8%; in the test on OVCAR-3 ovarian, -66.6% (active); in the test with HS 578T breast it was 52.8%; in the test on NCI/ADR-RES ovarian, 46.6%; with T-47D breast, 37.3%; in the test on BT-549 breast, 61.2%. The growth in the test on MDA-MB-435 melanoma is -20.6% (active); in the test on SW-620 colon, -79.1% (active); in the test with MCF7 breast it was -69.1% (active); in the test with HCT-116 colon, -76.8% (active); with HCC-2998 colon, -91.9% (active); in the test on KM12 colon it was -82.8% (active).
As to `COc1ccc(NC2=C(Cl)C(=O)c3nc(C)ccc3C2=O)cc1OC`, the growth with SR leukemia is 0.922% (active); in the test on RPMI-8226 leukemia, 47.3%; with OVCAR-8 ovarian, 92.6%; in the test with OVCAR-5 ovarian, 105%; in the test with OVCAR-4 ovarian, 71.4%; in the test with SK-OV-3 ovarian, 91.8%. Besides, the growth with IGROV1 ovarian is 19.6%; with OVCAR-3 ovarian, 13.2%; in the test with HS 578T breast, 119%; in the test with NCI/ADR-RES ovarian, 94.7%; in the test with T-47D breast it was 14.9%; in the test with BT-549 breast, 126%. For the same compound, the growth was -67.2% (active) with MDA-MB-435 melanoma; 72.2% in the test on SW-620 colon; 59% with MCF7 breast; 55.8% in the test with HCT-116 colon; 104% with HCC-2998 colon; 98.2% in the test on KM12 colon.
For `O=S(=O)(Oc1ccc(-c2nnc(Nc3ccccc3)s2)cc1)C(F)(F)C(F)(F)C(F)(F)C(F)(F)C(F)(F)C(F)(F)F`, the growth in the test with SR leukemia is 19.5%; with RPMI-8226 leukemia it was 105%; with OVCAR-8 ovarian, 107%; in the test on OVCAR-5 ovarian, 93.3%; in the test on OVCAR-4 ovarian it was 107%; in the test with SK-OV-3 ovarian it was 108%. Also, the growth was 107% in the test with IGROV1 ovarian; 108% in the test with OVCAR-3 ovarian; 98.4% with HS 578T breast; 103% in the test with NCI/ADR-RES ovarian; 104% in the test on T-47D breast; 112% in the test with BT-549 breast. In addition, the growth with MDA-MB-435 melanoma was 103%; in the test with SW-620 colon it was 103%; in the test with MCF7 breast it was 90.7%; with HCT-116 colon it was 109%; in the test on HCC-2998 colon, 105%; in the test with KM12 colon, 102%.
With `CC1(C)CC[C@]2(C(=O)O)CC[C@]3(C)C(=CC[C@@H]4[C@@]5(C)CC/C(=N\OCCC#N)C(C)(C)[C@@H]5CC[C@]43C)[C@@H]2C1`, the growth in the test on SR leukemia was 103%; in the test with RPMI-8226 leukemia it was 97.5%; in the test with OVCAR-8 ovarian, 109%; in the test with OVCAR-5 ovarian it was 103%; in the test with OVCAR-4 ovarian, 82.6%; in the test with SK-OV-3 ovarian, 110%. Besides, the growth in the test with IGROV1 ovarian was 85.7%; in the test on OVCAR-3 ovarian, 110%; in the test with HS 578T breast it was 107%; in the test on NCI/ADR-RES ovarian, 116%; with T-47D breast, 104%; in the test on BT-549 breast, 106%. Moreover, the growth with MDA-MB-435 melanoma is 101%; in the test on SW-620 colon, 94.2%; in the test on MCF7 breast, 95.5%; in the test on HCT-116 colon it was 96.4%; in the test on HCC-2998 colon, 116%; in the test with KM12 colon, 105%.
Turning to `CCO/C=N/C1=C(C#N)C(c2ccc(OC)cc2)c2sc3c(CC)cccc3c2O1` (configuration not stated), the growth in the test on SR leukemia was 20.1%; in the test with RPMI-8226 leukemia it was 12.7%; in the test with OVCAR-8 ovarian it was 42.9%; with OVCAR-5 ovarian, 43.5%; in the test on OVCAR-4 ovarian, 65%; in the test with SK-OV-3 ovarian, 66.6%. Further, the growth in the test on IGROV1 ovarian was 38.4%; in the test on OVCAR-3 ovarian, -28.8% (active); in the test with HS 578T breast it was 18.2%; with NCI/ADR-RES ovarian it was 10.3%; in the test with T-47D breast, 35.8%; in the test on BT-549 breast it was 63%. For the same compound, the growth was -39.2% (active) in the test on MDA-MB-435 melanoma; 35.3% with SW-620 colon; 24.6% in the test on MCF7 breast; 24.1% with HCT-116 colon; 44.3% in the test on HCC-2998 colon; 18.9% in the test with KM12 colon.
Take `O=C(NNc1nc2cc(F)ccc2n2c(CN3CC4CNCC4C3)ccc12)c1cnccn1` (configuration not stated): the growth in the test on SR leukemia is 12.9%; in the test on RPMI-8226 leukemia it was 46.7%; with OVCAR-8 ovarian, 14.3%; in the test on OVCAR-5 ovarian, 43.1%; in the test on OVCAR-4 ovarian it was 23.8%; in the test on SK-OV-3 ovarian, 23.4%. Further, the growth with IGROV1 ovarian was 24.2%; in the test with OVCAR-3 ovarian it was 36.9%; with HS 578T breast it was 72.5%; with NCI/ADR-RES ovarian it was 84.8%; with T-47D breast, 37.8%; with BT-549 breast, 35.3%. The growth in the test on MDA-MB-435 melanoma was 26.1%; in the test on SW-620 colon it was 23%; with MCF7 breast, 12.2%; with HCT-116 colon it was 16.4%; with HCC-2998 colon, 32.1%; with KM12 colon it was 16.8%.

Source of the values: PubChem BioAssay (NCI).
